The target in test [1] is Aldehyde dehydrogenase, mitochondrial (Homo sapiens) (UniProt P05091). As to the kind of experiment: qHTS for Inhibitors of the Aldehyde Dehydrogenase Family (ALDH2) Primary screen (AID 2061308). Also: nearly all actives have a fitted effect of over 55% in size. As to conditions: ALDH2 enzyme inhibition qHTS, 1536-well; series mostly up to 56 µM.
The target of test [2] is Retinaldehyde dehydrogenase 3 (Homo sapiens) (UniProt P47895). Description: qHTS for Inhibitors of the Aldehyde Dehydrogenase Family (ALDH1A3) Primary screen (AID 2061315). As to conditions: ALDH inhibition qHTS; series mostly up to 56 µM.

Structures are written as SMILES. Records with an inconclusive call do not appear. A call without a number means that no potency is given here. Calls of active or inactive are those of the source. Calls follow the shape of the dose curve; as a rule, active = well fitted curve in the direction sought with a large enough effect; inconclusive = small, poorly fitted or top-dose-only effect, or another doubt; inactive = no such curve, though single readings can be large; an effect the other way counts as inactive or inconclusive.

In the case of `N#Cc1ccc(-c2nc(NCc3ccc(-c4ccnc(C(F)(F)F)c4)cc3)c3ccccc3n2)cc1`, the Potency result in test [1] and in test [2] was “inactive” throughout.

Take `O=C1CCCC2=C1C(c1[nH]ncc1Cl)N=C(Nc1ccccc1)N2` (stereo unspecified): the Potency result in test [1] and in test [2] was “inactive” in each case.

Turning to `Cn1nnnc1Sc1ncnc2scc(-c3cccc(S(C)(=O)=O)c3)c12`, the Potency entry in test [1] and in test [2] was “inactive” in each case.

For `Cc1csc(CNc2ncnc3ccc(-c4cccnc4)cc23)c1`, the Potency entry in test [1] and in test [2] was “inactive” each time.

Turning to `O=C(CNC(=O)C1CCCC1)OC(C(=O)Nc1cc(C(F)(F)F)ccc1Cl)c1ccccc1` (stereo unspecified), the Potency entry in test [1] and in test [2] was “inactive” throughout.

For the compound `O=C(c1ccc2c(c1)ncn2-c1cccc(Cl)c1)N1CCCCC1`, the Potency entry in test [1] and in test [2] was “inactive” each time.

On to `COc1ccc(C2Nc3ccccc3C(=O)N2Cc2ccccc2)cc1COc1c(C)cccc1C` (stereo unspecified), for which the Potency result in test [1] and in test [2] was “inactive” throughout.

In the case of `CCc1ccc2oc(NC3=NC(c4[nH]ncc4Cl)C4=C(CCCC4=O)N3)nc2c1` (stereo unspecified), the Potency result in test [1] and in test [2] was “inactive” each time.

With `Cc1cnc(-c2ccccc2C(C)C)nc1NCc1ccc(-c2nn[nH]n2)cc1`, the Potency entry in test [1] and in test [2] was “inactive” in each case.

On to `CCc1ccc(NC(=O)c2cnn3c(C)cc(C)nc23)cc1`, for which the Potency result in test [1] and in test [2] was “inactive” throughout.

As for `Cc1cc2c(s1)c1cnn(Cc3ccc(Cl)c(Cl)c3)c(=O)c1n2C`, the Potency result in test [1] and in test [2] was “inactive” each time.

As for `Cc1cc2c(s1)c1cnn(Cc3cccc(Cl)c3F)c(=O)c1n2C`, the Potency result in test [1] and in test [2] was “inactive” in each case.

As to `Cc1ccc(S(=O)(=O)n2cc(C(=O)Nc3nc(-c4ccccc4)cs3)c3ccccc32)cc1`, the Potency result in test [1] and in test [2] was “inactive” each time.

Consider `CCN1CCN(C(=O)CCN(CC(C)C)c2nc(-c3cccs3)nc3ccccc23)CC1`, for which the Potency entry in test [1] and in test [2] was “inactive” each time.

On to `Cc1cc(C)nc(NC(=S)N2CCN(c3ncc(C(F)(F)F)cc3Cl)CC2)c1`, for which the Potency result in test [1] and in test [2] was “inactive” each time.

Consider `CCN(Cc1sccc1C)c1ncnc2ccc(-c3ccc4c(c3)OCO4)cc12`, for which the Potency entry in test [1] and in test [2] was “inactive” throughout.

As for `O=c1c2ccccc2nc2sc(Nc3cccc(Cl)c3)nn12`, the Potency entry in test [1] and in test [2] was “inactive” each time.

On to `CCOC(=O)C1CCN(C(=O)C(C)(C)NC(=O)Nc2ccc3ccccc3c2)CC1`, for which the Potency result in test [1] and in test [2] was “inactive” in each case.

Turning to `Cc1ccc(-c2nccc(=O)n2CC(=O)N(C)C(C)c2ccco2)cc1` (stereo unspecified), the Potency entry in test [1] and in test [2] was “inactive” each time.

For the compound `COc1ccc(CCNC(=O)Cn2nc(-c3ccc(C)cc3)ccc2=O)cc1OC`, the Potency entry in test [1] and in test [2] was “inactive” in each case.

Turning to `CC(=O)Nc1sc2c(c1C(=O)c1ccccc1)CCN(C(C)C)C2`, the Potency entry in test [1] and in test [2] was “inactive” in each case.

For `C/C=C(\C)C(=O)OC1C(C)C2(O)C(C=C(CO)CC3(O)C(=O)C(C)=CC32)C2C(C)(C)C12OC(=O)C(C)C` (stereo unspecified), the Potency result in test [1] and in test [2] was “inactive” in each case.

Take `Cc1ccc(OCCn2c(CCNC(=O)c3ccccn3)nc3ccccc32)cc1`: the Potency result in test [1] and in test [2] was “inactive” in each case.

In the case of `Cc1ccc(S(=O)(=O)Nc2ccncc2C(=O)Nc2nc(-c3ccccc3)cs2)cc1`, the Potency entry in test [1] and in test [2] was “inactive” throughout.

As for `CS(=O)(=O)Nc1ccc(-c2nc(NCc3ccc(-c4ccnc(C(F)(F)F)c4)cc3)c3ccccc3n2)cc1`, the Potency result in test [1] and in test [2] was “inactive” in each case.

Regarding `FC(F)(F)c1cccc(N2CCN(C(=S)Nc3ccccn3)CC2)c1`, the Potency result in test [1] and in test [2] was “inactive” throughout.

As to `CC1(C)CC[C@]2(C(=O)OC3OC(CO)C(O)C(O)C3O)CC[C@]3(C)C(=CCC4[C@@]5(C)CC[C@H](OC6OC(C(=O)O)C(O)C(O)C6O)C(CO)(CO)C5CC[C@]43C)[C@@H]2C1` (stereo partly specified), the Potency result in test [1] and in test [2] was “inactive” in each case.

In the case of `Cc1sc(NC(=O)Cc2ccc3c(c2)OCO3)nc1-c1ccc2c(c1)CCN2C(=O)c1ccccc1C(F)(F)F`, the Potency result in test [1] and in test [2] was “inactive” each time.

For the compound `COc1ccc(S(=O)(=O)N2CCN(C(=O)C3COc4ccccc4O3)CC2)cc1` (stereo unspecified), the Potency result in test [1] and in test [2] was “inactive” in each case.

For `CC(=O)Nc1sc2c(c1C(=O)O)CCNC2`, the Potency result in test [1] and in test [2] was “inactive” each time.

Turning to `Cc1cc2c(s1)c1cnn(Cc3c(F)cccc3F)c(=O)c1n2C`, the Potency entry in test [1] and in test [2] was “inactive” each time.

On to `Cc1ccc(NC(=O)Nc2nnc(-c3ccncc3)s2)cc1C`, for which the Potency result in test [1] and in test [2] was “inactive” in each case.

In the case of `O=C(/C=C/c1ccccc1)Nc1cccc(S(=O)(=O)Nc2ccccc2F)c1`, the Potency entry in test [1] and in test [2] was “inactive” throughout.

Turning to `COc1cccc(-c2ccc3ncnc(N(C)Cc4ccco4)c3c2)c1`, the Potency result in test [1] and in test [2] was “inactive” throughout.

On to `CCOc1ccc(CCNC(=O)C2=C(C)OCCO2)cc1OCC`, for which the Potency result in test [1] and in test [2] was “inactive” in each case.

Regarding `CC1=C(C(=O)n2ccc3ccccc32)C(c2ccccc2Br)N=C(Nc2nc3ccccc3o2)N1` (stereo unspecified), the Potency result in test [1] and in test [2] was “inactive” each time.

On to `CC(C)CC(OC(=O)CNC(=O)c1ccccc1)C(=O)Nc1cc(C(F)(F)F)ccc1Cl` (stereo unspecified), for which the Potency result in test [1] and in test [2] was “inactive” throughout.

`O=C(Nc1cccc(-c2nn3c(=O)cc(N4CCNCC4)nc3s2)c1)c1ccon1`: the Potency result in test [1] and in test [2] was “inactive” throughout.

The values above are taken from PubChem BioAssay (NCATS).
